# According to paper PMC7862700, “An all-to-all approach to the identification of sequence-specific readers for epigenetic DNA modifications on cytosine”:
# Experiments:
# Assay in all cases: DAPPL (digital affinity profiling via proximity ligation, sequencing); 10 mM Tris-HCl pH 7.5, 50 mM NaCl, 1 mM DTT, 4% glycerol, room temperature, 30 min; GST-TFs on glutathione beads, 16-mer random dsDNA library, 0.1% formaldehyde crosslink after washing; high values mean tight binding
# FEV = target: T1, FEV (Homo sapiens, UniProt Q99581 1-238); settings: protein: recombinant; tags: N-terminal GST; dsDNA, one strand shown
# T1 sequence: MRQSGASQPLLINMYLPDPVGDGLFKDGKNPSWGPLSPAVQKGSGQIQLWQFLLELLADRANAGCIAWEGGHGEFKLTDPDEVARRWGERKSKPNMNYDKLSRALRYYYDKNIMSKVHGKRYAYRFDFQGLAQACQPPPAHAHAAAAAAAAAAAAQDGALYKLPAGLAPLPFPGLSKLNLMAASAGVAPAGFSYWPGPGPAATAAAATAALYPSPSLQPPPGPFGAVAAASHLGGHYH
# Summary of the method: (§1)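 Human transcription factors fused to GST were expressed in yeast, captured on glutathione beads, given DNA barcodes and pooled with a GST-only negative control. Pools were incubated with 200 nmole of a 16-mer random double-stranded DNA library in Tris/NaCl/DTT/glycerol buffer at room temperature for 30 min. They were then washed, crosslinked with 0.1% formaldehyde, proximity-ligated (BsaI/T4 ligase, 1 h, 37 °C), PCR-amplified and sequenced on an Illumina NextSeq500. Binding signal is each 6-mer's read frequency for a factor divided by its frequency for the GST control.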
# ETV5 = ETV5 (Homo sapiens, UniProt P41161 1-510); settings: protein: recombinant; tags: N-terminal GST; dsDNA, one strand shown
# Chain of ETV5 (P41161 whole entry): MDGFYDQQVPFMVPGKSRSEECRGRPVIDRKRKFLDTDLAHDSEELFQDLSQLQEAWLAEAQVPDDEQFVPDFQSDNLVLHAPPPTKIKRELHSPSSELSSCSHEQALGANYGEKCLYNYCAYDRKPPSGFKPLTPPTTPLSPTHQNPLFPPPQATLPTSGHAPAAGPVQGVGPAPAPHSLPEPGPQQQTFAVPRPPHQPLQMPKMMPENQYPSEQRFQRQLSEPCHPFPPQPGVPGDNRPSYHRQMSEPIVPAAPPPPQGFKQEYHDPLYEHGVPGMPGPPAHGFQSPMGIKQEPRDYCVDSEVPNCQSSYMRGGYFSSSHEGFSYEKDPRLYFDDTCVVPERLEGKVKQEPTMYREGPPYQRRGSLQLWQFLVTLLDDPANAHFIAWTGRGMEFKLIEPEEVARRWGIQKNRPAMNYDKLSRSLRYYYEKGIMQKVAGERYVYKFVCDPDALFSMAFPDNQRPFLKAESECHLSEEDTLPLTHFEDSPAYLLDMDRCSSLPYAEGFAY
# Summary of the method: as §1
# HSF1 = HSF1 (Homo sapiens, UniProt Q00613 1-529); settings: protein: recombinant; tags: N-terminal GST; chain copies: 3; dsDNA, one strand shown
# Chain of HSF1 (Q00613 whole entry): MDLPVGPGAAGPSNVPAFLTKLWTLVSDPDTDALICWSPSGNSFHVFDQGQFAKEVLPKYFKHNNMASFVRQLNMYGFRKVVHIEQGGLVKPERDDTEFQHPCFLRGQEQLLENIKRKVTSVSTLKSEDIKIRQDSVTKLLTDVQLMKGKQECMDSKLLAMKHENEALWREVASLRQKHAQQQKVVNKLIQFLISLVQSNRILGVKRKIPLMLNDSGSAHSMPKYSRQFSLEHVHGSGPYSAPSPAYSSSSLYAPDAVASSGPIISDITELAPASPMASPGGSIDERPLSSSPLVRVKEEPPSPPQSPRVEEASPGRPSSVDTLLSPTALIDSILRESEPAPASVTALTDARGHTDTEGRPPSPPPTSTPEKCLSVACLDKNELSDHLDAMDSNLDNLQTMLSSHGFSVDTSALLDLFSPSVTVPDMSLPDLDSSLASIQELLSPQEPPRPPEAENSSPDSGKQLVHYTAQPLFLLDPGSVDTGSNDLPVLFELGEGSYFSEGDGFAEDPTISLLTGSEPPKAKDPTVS
# Summary of the method: as §1
# SPIC = target: T2, SPIC (Homo sapiens, UniProt Q8N5J4 1-248); settings: protein: recombinant; tags: N-terminal GST; dsDNA, one strand shown
# T2 sequence: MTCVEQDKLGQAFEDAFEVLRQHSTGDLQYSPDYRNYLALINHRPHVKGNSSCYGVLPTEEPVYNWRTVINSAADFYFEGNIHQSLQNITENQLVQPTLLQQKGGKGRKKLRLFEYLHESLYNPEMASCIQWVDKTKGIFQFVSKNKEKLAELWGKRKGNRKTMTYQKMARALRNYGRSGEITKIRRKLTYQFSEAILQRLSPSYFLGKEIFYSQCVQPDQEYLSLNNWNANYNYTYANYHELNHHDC
# Summary of the method: as §1
# ELF4 = ELF4 (Homo sapiens, UniProt Q99607 1-663); settings: protein: recombinant; tags: N-terminal GST; dsDNA, one strand shown
# Chain of ELF4 (Q99607 whole entry): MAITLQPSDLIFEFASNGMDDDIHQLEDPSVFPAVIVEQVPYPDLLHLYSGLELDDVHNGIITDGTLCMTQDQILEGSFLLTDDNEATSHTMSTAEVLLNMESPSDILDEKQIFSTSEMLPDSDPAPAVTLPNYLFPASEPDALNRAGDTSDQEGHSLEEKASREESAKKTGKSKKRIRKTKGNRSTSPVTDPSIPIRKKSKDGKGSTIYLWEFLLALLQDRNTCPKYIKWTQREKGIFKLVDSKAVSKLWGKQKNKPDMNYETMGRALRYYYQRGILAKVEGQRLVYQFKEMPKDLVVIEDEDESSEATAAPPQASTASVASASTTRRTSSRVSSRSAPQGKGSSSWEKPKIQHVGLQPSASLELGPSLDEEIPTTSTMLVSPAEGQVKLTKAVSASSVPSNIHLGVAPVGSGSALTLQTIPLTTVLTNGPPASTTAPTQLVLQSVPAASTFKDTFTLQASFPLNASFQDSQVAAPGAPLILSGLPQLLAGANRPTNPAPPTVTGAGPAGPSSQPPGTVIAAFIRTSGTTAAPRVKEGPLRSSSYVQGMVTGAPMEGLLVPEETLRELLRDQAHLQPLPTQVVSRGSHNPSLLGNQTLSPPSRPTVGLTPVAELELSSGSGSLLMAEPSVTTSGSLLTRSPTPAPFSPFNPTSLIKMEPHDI
# Summary of the method: as §1
# ELK4 = target: T3, ELK4 (Homo sapiens, UniProt P28324-2 1-405); settings: protein: recombinant; tags: N-terminal GST; dsDNA, one strand shown
# T3 sequence: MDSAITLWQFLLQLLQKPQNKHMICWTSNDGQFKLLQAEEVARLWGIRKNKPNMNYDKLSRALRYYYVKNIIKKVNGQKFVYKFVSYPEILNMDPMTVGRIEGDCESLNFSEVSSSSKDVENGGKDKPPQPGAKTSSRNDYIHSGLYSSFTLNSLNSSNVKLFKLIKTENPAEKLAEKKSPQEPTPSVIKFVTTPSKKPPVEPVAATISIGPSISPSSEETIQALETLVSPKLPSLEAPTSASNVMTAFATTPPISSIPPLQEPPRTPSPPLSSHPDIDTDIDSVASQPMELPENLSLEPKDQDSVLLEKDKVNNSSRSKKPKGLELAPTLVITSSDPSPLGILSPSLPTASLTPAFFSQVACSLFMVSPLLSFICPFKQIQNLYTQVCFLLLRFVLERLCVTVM
# Summary of the method: as §1
# ETV2 = target: T4, ETV2 (Homo sapiens, UniProt O00321 1-342); settings: protein: recombinant; tags: N-terminal GST; dsDNA, one strand shown
# T4 sequence: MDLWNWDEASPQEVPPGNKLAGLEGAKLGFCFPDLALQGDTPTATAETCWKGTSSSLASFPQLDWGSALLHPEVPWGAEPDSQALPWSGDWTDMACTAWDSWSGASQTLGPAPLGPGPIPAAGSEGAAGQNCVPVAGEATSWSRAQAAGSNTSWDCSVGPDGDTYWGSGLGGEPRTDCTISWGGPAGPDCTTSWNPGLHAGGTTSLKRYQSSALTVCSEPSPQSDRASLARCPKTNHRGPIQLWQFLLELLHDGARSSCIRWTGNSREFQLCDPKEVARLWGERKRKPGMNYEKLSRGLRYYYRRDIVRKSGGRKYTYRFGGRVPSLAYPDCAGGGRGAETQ
# Summary of the method: as §1
# ELF3 = target: T5, ELF3 (Homo sapiens, UniProt P78545 1-371); settings: protein: recombinant; tags: N-terminal GST; dsDNA, one strand shown
# T5 sequence: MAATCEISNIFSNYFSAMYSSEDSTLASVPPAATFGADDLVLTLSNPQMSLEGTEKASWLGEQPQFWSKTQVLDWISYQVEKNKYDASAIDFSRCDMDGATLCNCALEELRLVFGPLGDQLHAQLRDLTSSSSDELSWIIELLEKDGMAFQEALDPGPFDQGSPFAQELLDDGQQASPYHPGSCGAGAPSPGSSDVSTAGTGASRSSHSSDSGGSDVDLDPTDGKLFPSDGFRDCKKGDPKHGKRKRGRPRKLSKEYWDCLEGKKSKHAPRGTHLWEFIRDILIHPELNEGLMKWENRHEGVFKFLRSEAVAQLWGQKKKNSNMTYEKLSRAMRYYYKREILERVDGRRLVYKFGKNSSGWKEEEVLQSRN
# Summary of the method: as §1
# CRX = CRX (Homo sapiens, UniProt O43186 1-299); settings: protein: recombinant; tags: N-terminal GST; dsDNA, one strand shown
# Chain of CRX (O43186 whole entry): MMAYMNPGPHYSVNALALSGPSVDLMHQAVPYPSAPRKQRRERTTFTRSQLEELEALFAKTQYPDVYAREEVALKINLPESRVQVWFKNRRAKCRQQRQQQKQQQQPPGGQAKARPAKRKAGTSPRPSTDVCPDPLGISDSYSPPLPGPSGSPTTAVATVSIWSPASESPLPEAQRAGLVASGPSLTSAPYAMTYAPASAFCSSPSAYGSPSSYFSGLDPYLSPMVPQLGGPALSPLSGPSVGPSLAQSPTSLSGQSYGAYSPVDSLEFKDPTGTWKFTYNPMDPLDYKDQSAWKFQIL
# Summary of the method: as §1
# ETV1 = ETV1 (Homo sapiens, UniProt P50549 1-477); settings: protein: recombinant; tags: N-terminal GST; dsDNA, one strand shown
# Chain of ETV1 (P50549 whole entry): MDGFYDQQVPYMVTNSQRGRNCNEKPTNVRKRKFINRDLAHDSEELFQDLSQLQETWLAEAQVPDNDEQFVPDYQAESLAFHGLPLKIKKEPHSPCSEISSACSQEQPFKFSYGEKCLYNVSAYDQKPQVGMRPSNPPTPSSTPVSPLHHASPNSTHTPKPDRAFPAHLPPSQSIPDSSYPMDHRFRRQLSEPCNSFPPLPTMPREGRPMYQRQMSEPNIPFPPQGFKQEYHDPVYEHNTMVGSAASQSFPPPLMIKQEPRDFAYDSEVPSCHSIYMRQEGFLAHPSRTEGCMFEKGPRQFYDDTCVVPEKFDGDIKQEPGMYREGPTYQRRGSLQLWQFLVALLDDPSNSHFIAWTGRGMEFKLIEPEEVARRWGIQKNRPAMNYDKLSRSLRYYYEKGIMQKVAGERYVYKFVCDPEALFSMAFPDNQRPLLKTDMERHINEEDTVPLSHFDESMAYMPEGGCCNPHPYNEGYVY
# Summary of the method: as §1
sequence,measurement,setting,value
CTTGGA,binding signal,FEV,"1.04 fold enrichment (6-mer frequency, TF over GST control)"
same,binding signal,ETV5,"1.12 fold enrichment (6-mer frequency, TF over GST control)"
same,binding signal,HSF1,"1.26 fold enrichment (6-mer frequency, TF over GST control)"
same,binding signal,SPIC,"1.2 fold enrichment (6-mer frequency, TF over GST control)"
same,binding signal,ELF4,"1.21 fold enrichment (6-mer frequency, TF over GST control)"
same,binding signal,ELK4,"1.09 fold enrichment (6-mer frequency, TF over GST control)"
same,binding signal,ETV2,"1.12 fold enrichment (6-mer frequency, TF over GST control)"
same,binding signal,ELF3,"1.3 fold enrichment (6-mer frequency, TF over GST control)"
same,binding signal,CRX,"1.17 fold enrichment (6-mer frequency, TF over GST control)"
same,binding signal,ETV1,"1.17 fold enrichment (6-mer frequency, TF over GST control)"
